# Experiments:
# [1] = target: T1, Serine/threonine-protein kinase D2 (Homo sapiens) (UniProt Q9BZL6); conditions: at 1 µM;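 note: mean value of PRKD2 inhibition, from the GSK PKIS screening panel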
# T1 sequence (whole entry): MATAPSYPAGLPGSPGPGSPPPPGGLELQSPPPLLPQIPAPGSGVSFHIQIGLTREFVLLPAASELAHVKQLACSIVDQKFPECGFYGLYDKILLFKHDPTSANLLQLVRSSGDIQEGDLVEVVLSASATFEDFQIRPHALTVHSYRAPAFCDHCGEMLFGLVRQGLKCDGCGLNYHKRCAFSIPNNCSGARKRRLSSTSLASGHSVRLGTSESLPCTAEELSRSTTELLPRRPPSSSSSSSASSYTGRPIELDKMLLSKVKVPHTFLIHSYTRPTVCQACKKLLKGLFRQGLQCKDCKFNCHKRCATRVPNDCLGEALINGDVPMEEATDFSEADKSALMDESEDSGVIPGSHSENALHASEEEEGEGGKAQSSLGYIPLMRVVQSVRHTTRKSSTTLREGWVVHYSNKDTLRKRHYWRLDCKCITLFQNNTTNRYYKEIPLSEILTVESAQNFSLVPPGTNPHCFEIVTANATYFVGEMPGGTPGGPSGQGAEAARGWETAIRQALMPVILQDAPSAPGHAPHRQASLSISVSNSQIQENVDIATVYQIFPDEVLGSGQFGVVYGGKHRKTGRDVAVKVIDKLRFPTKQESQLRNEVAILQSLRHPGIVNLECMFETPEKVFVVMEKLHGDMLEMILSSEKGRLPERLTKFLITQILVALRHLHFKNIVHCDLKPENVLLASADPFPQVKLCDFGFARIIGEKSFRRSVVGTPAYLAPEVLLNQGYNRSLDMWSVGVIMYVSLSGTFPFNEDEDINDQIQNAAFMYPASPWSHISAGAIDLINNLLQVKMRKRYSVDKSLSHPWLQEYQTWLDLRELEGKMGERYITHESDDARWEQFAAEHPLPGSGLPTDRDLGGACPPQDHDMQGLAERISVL
# [2] = target: T2, Serine/threonine-protein kinase D3 (Homo sapiens) (UniProt O94806); conditions: at 0.1 µM
# T2 sequence (whole entry): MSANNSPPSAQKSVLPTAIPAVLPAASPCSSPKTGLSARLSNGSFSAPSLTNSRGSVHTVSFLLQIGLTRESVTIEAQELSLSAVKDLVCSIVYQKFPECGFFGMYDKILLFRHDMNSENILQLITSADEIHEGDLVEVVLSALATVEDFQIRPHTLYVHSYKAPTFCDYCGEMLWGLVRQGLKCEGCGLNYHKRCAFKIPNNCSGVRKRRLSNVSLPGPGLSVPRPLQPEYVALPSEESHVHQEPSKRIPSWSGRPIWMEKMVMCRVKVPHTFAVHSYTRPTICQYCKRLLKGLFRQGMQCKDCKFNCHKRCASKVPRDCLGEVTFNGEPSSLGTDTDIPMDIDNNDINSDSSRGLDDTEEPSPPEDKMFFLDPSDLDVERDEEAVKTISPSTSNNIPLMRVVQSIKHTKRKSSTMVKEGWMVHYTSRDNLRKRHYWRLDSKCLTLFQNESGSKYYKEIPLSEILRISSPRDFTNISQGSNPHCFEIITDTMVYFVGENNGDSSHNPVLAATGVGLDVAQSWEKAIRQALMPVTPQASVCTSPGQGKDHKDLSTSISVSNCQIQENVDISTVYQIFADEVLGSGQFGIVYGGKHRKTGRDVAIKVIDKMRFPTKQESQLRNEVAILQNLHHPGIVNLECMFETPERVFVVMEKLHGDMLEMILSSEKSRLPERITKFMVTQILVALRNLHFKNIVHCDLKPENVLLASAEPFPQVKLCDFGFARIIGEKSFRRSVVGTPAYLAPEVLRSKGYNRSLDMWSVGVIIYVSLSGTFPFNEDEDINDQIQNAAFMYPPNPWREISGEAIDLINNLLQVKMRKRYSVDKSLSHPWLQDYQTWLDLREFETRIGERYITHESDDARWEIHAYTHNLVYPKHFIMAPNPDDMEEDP
# [3] = target: T2, Serine/threonine-protein kinase D3 (Homo sapiens); conditions: at 1 µM
# [4] = target: T3, cGMP-dependent protein kinase 1 (Homo sapiens) (UniProt Q13976); conditions: at 0.1 µM
# T3 sequence (whole entry): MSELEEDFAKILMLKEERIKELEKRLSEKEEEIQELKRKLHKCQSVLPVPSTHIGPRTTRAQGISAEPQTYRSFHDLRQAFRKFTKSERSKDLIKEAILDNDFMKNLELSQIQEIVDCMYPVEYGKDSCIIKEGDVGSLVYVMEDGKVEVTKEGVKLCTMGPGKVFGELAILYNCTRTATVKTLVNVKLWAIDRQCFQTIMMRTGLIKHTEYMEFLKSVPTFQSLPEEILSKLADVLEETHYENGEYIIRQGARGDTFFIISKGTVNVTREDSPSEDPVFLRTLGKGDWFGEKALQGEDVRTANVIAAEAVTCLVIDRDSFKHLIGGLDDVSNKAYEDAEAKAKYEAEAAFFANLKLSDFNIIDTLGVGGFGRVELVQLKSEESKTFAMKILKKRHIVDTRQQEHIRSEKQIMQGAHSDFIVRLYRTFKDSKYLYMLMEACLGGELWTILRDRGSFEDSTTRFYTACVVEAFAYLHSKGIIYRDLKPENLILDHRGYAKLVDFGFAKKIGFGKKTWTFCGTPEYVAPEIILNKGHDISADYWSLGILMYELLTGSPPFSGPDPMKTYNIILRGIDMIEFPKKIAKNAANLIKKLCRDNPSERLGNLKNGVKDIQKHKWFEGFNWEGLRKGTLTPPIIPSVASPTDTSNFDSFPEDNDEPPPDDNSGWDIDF
# [5] = target: T3, cGMP-dependent protein kinase 1 (Homo sapiens); conditions: at 1 µM
# [6] = target: T4, cGMP-dependent protein kinase 2 (Homo sapiens) (UniProt Q13237); conditions: at 0.1 µM
# T4 sequence (whole entry): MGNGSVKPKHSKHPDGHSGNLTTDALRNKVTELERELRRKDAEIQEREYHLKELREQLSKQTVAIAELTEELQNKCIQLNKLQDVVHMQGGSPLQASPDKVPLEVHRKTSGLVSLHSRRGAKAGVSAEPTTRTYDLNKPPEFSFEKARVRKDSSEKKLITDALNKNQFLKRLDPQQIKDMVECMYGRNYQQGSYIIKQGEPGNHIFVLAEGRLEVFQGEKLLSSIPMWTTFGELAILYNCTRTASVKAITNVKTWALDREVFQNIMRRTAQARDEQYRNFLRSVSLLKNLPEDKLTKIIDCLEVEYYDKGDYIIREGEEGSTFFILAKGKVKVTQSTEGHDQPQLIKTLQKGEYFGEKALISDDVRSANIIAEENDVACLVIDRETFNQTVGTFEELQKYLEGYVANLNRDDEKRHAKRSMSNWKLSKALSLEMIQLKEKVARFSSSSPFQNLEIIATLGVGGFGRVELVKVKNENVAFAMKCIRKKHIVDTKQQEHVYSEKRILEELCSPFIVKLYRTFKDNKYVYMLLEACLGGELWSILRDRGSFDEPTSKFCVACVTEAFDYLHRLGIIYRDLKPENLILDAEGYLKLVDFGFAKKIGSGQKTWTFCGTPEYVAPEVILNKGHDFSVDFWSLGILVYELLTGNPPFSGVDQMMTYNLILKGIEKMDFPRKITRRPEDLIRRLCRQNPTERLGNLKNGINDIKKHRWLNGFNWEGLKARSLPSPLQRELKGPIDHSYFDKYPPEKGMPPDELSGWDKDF
# [7] = target: T4, cGMP-dependent protein kinase 2 (Homo sapiens); conditions: at 1 µM
# [8] = target: T5, cAMP-dependent protein kinase catalytic subunit PRKX (Homo sapiens) (UniProt P51817); conditions: at 0.1 µM
# T5 sequence (whole entry): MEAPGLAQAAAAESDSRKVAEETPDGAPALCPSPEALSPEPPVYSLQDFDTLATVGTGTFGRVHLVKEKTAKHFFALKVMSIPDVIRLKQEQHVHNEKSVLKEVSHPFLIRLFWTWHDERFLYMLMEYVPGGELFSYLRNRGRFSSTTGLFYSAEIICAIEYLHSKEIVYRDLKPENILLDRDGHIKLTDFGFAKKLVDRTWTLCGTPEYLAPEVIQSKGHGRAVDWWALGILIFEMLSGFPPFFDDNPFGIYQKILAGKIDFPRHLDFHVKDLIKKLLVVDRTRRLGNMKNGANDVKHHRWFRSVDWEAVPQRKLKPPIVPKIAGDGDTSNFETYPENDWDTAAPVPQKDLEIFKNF
# [9] = target: T5, cAMP-dependent protein kinase catalytic subunit PRKX (Homo sapiens); conditions: at 1 µM
# [10] = target: Rho-associated protein kinase 1 (Homo sapiens) (UniProt Q13464); conditions: at 0.1 µM;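 note: values are mean percent inhibition of ROCK1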
# Chain of Rho-associated protein kinase 1 (Homo sapiens) (Q13464 2-1354 limits assumed): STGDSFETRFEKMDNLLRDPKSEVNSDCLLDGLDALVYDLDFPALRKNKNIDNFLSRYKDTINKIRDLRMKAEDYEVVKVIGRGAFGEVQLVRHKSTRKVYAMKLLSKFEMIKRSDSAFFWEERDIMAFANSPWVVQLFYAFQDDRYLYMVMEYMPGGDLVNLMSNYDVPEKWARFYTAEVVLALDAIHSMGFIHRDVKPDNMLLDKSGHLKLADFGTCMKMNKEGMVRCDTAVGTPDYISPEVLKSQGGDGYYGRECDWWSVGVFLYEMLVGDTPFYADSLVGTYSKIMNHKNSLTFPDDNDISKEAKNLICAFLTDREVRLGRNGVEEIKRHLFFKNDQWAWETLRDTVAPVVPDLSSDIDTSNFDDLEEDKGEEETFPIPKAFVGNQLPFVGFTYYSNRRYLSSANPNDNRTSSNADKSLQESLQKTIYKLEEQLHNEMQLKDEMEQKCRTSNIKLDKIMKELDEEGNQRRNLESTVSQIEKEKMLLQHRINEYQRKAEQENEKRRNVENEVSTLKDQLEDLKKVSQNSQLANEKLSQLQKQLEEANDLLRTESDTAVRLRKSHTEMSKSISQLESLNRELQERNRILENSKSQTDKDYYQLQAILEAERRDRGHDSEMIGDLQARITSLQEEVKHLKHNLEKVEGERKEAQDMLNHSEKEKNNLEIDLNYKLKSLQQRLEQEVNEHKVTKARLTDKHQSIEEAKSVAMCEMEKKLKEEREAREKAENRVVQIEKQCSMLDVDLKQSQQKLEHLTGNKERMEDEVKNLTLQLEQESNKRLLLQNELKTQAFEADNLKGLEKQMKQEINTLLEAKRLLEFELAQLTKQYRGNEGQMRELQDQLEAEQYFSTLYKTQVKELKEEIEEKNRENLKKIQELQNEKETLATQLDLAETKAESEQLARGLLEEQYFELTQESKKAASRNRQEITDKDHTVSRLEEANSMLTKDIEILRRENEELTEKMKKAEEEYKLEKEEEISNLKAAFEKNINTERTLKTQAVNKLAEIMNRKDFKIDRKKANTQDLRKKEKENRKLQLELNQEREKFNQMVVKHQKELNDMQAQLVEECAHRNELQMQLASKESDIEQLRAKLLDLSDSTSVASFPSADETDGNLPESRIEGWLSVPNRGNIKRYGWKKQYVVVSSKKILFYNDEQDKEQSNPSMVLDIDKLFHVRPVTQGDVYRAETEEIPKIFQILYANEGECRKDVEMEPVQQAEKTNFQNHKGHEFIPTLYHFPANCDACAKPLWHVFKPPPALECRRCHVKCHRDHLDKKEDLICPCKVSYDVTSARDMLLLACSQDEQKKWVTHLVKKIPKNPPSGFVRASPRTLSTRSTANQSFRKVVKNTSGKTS
smiles,measurement,setting,value
COC(=O)Nc1nc2cc(Oc3cccc(NC(=O)Nc4cc(C(F)(F)F)ccc4F)c3)ccc2[nH]1,inhibition,[1],1.8%
same,inhibition,[2],0.2%
same,inhibition,[3],2.71%
same,inhibition,[4],2.33%
same,inhibition,[5],2.11%
same,inhibition,[6],1.2%
same,inhibition,[7],6.47%
same,inhibition,[8],0.81%
same,inhibition,[9],2.2%
same,inhibition,[10],-0.55%
N#Cc1c(NC(=O)c2cccc3ccccc23)sc2c1CCCC2,inhibition,[1],2.96%
same,inhibition,[2],4.61%
same,inhibition,[3],4.09%
same,inhibition,[4],3.4%
same,inhibition,[5],3.28%
same,inhibition,[6],1.51%
same,inhibition,[7],3.5%
same,inhibition,[8],2.34%
same,inhibition,[9],1.92%
same,inhibition,[10],0.98%
COc1ccc(-c2ccncc2)cc1C(N)=O,inhibition,[1],5.71%
same,inhibition,[2],5.67%
same,inhibition,[3],11.1%
same,inhibition,[4],4.34%
same,inhibition,[5],13.7%
same,inhibition,[6],2.97%
same,inhibition,[7],17%
same,inhibition,[8],2.9%
same,inhibition,[9],3.27%
same,inhibition,[10],2.65%
CN1CCC(C(=O)Nc2n[nH]c3nnc(-c4ccccc4)cc23)CC1,inhibition,[1],6.42%
same,inhibition,[2],4.65%
same,inhibition,[3],5.47%
same,inhibition,[4],3.6%
same,inhibition,[5],5.14%
same,inhibition,[6],2.49%
same,inhibition,[7],4.4%
same,inhibition,[8],3.15%
same,inhibition,[9],6.09%
same,inhibition,[10],7.45%
